Reference: PubChem BioAssay AID2279 (Southern Research Specialized Biocontainment Screening …, 2010)
Potency and affinity values are given separately.

Test: CCR5-tropic HIV-1 fusion blockers – cell-based, CCR5-tropic Env, dose response (AID 2279)
Conditions: CCR5-tropic HIV-1 Env, reporter read-out; series mostly up to 50 µM; inhibition: at the top concentration; call rule not given here

inhibition, inactive:
O=C(O)/C=C/C(=O)Nc1ccc(C2(c3ccc(NC(=O)/C=C/C(=O)O)cc3)c3ccccc3-c3ccccc32)cc1 4.84%, CCCOc1ccc(C2C(C(=O)c3cc4ccccc4o3)=C(O)C(=O)N2c2cc(C)on2)cc1 (stereo unspecified) 31.8%, O=C(COc1ccc2ccccc2c1)Nc1cccc(C(=O)Nc2ccccc2C(=O)O)c1 1.46%, CCCCCc1c2c(cc(O)c1C(=O)O)OC(=O)c1c(cc(OC)cc1C(=O)CCCC)O2 12.6%, O=C(O)CSc1cc(C(=O)c2cc(F)ccc2O)cn2c(=O)c3c(-c4ccccc4)csc3nc12 24.1%, CCOC(=O)c1sc(N2C(=O)C(O)=C(C(=O)c3ccco3)C2c2cccc([N+](=O)[O-])c2)nc1C (stereo unspecified) 17.9%, O=C(NC(=S)Nc1ccccc1C(=O)O)c1ccc(-c2ccc(Br)cc2)o1 31.8%, O=C1NN(c2ccccc2)C(=O)/C1=C\c1cccc(OC(=O)c2cccs2)c1 10.8%, COc1ccc(OC)c(/C=C2\SC(=S)N(NS(=O)(=O)c3ccc(C)cc3)C2=O)c1 4.7%, CCOC(=O)c1sc2nc3c(SCCC(=O)O)cc(C(=O)c4cc(OC)ccc4O)cn3c(=O)c2c1C 26.2%, Cc1ccccc1C(=O)Nc1cccc(C(=O)N/N=C/c2cc(Cl)cc([N+](=O)[O-])c2O)c1 39.4%, COc1ccc(NS(=O)(=O)c2ccc3c(c2)[C@H]2C=CC[C@H]2[C@@H](c2ccc(C(=O)O)cc2)N3)cc1 10%, N#Cc1c(-c2ccccc2)nc(SCC(=O)N2c3ccccc3Sc3ccccc32)[nH]c1=O -1.64%, COc1cc(/C=C2/SC(=S)N(CC(=O)O)C2=O)ccc1OCC(=O)Nc1ccc(C)c(C)c1 -12.3%, CCOC(=O)C1=C(C)N=c2s/c(=C/c3ccc(OCC(=O)O)cc3)c(=O)n2C1c1ccc(SC)cc1 (stereo unspecified) 17.9%, O=C(COc1ccc(Cl)cc1)Nc1cc(NC(=O)COc2ccc(Cl)cc2)cc(C(=O)O)c1 -12.1%, Cc1ccc2nc(N3C(=O)C(O)=C(C(=O)c4ccco4)C3c3cccc(O)c3)sc2c1 (stereo unspecified) -0.55%, COc1cc(/C=C2/SC(=S)N(Cc3ccccc3)C2=O)ccc1OCC(=O)O 23.6%, Cc1c(CCC(=O)O)c(=O)oc2c(C)c3occ(-c4ccc(Br)cc4)c3cc12 4.8%, CCCCCNC(=O)c1ccc2c(=O)[nH]c3c(C(=O)NCC4CCCO4)sc(=S)n3c2c1 (stereo unspecified) 28.3%, COC(=O)c1sc(-c2ccc(C(C)(C)C)cc2)cc1NC(=O)CSCC(=O)O 9.91%
